Screens (PubChem)
Compounds with a hit are over-represented: about 3.5% of the library has one in this group of screens.
Bead autofluor: flagged as autofluorescent in microsphere protease counterscreen | compound autofluorescence counterscreen, microsphere flow cytometry; hits give high values | fluorescence intensity (concentration not given with the values) | 360,000 compounds, 3.1% hits; in the data active means fluorescence intensity above about 16000; inconclusive means no clear call, values can overlap the other calls
BoNT A protease: BoNT/A light chain protease inhibitors, primary screen, biochemical, flow cytometry, MLPCN library. Botulinum neurotoxin type A light chain protease (Clostridium botulinum A str. ATCC 3502). multiplex microsphere protease substrate cleavage. inhibition, % at 10 µM. 360,000 compounds, 0.17% hits. AID 588499, 2011
BoNT F protease: BoNT/F light chain protease inhibitors, primary screen, biochemical, flow cytometry, MLPCN library. inhibition, % at 10 µM. Multiplex microsphere protease cleavage assay. Botulinum neurotoxin type F light chain protease (Clostridium botulinum). 360,000 compounds, 0.22% hits; in the data active means inhibition above about 35%, passing the limit was not always enough; inconclusive means no clear call, values can overlap the other calls
Anthrax LF inh2: Bacillus anthracis LF protease inhibitors, primary screen, biochemical, multiplex microsphere, MLPCN library. multiplex microsphere protease cleavage assay. inhibition, % at 10 µM. Lethal factor (Bacillus anthracis), P15917. AID 588501, 2011. 360,000 compounds, 0.12% hits
Target sequence (P15917 whole entry, looked up): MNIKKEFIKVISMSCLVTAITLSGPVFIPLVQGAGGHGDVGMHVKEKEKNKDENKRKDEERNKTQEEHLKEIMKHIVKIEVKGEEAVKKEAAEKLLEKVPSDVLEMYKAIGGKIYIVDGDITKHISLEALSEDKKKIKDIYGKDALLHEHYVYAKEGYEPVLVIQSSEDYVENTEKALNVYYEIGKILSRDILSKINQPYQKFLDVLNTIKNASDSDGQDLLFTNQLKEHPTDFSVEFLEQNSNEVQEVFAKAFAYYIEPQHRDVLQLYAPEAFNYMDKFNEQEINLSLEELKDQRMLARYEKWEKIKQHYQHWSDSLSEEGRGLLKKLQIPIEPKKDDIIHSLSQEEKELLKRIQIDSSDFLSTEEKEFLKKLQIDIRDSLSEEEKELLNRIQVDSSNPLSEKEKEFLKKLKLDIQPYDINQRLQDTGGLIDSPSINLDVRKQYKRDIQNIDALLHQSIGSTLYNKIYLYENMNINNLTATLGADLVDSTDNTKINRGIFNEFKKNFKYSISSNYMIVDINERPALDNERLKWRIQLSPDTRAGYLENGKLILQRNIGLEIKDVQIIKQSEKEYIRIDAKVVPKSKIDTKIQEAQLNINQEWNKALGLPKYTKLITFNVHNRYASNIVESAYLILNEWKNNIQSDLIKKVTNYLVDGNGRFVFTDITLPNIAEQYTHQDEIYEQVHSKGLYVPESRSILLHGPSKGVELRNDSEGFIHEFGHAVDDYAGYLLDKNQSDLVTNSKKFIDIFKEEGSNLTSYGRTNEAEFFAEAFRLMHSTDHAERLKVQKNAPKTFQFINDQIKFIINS
Of the large screens only hits and unclear results are named; the others gave an inactive call. Unless noted, no stated cut-off is given here; in the data, active means inhibition above about 30%; inconclusive means no clear call, values can overlap the other calls; inactive means below that.

O=C(CCl)Nc1cc(SCC(O)CO)cc([N+](=O)[O-])c1 (stereo not drawn)	none
COc1ccccc1Nc1nnc(C)c(=O)[nH]1	Bead autofluor 16456
O=C1CCCc2c1nn(-c1ccccc1)[n+]2[O-]	Bead autofluor 18962
COCCCn1c(=N)c(C(=O)NCc2ccc3c(c2)OCO3)cc2c(=O)n3ccccc3nc21	Bead autofluor 22332
Cn1c(=O)c(=O)n(C)c2cc(S(=O)(=O)Nc3ccc4c(c3)OCCO4)ccc21	Bead autofluor 22407, BoNT A protease inconclusive
CC(=O)NC(Cc1cc(C)ccc1C)C(=O)N1CCN(C(=O)Nc2ccc(C(C)=O)cc2)CC1 (stereo not drawn)	Bead autofluor 17945, BoNT A protease inconclusive
O=CNCCCc1nc2ccccc2n1Cc1ccccc1	Bead autofluor 16906
Cc1c(C)n2c(SCC(=O)Nc3cccc4ccccc34)nnc2[nH]c1=O	none
CC(=O)c1c(O)cc(C)n(-c2ccc(F)cc2)c1=O	none
CCOC(=O)COc1ccc(Oc2nc(C)cc(OC)n2)nn1	Bead autofluor 21448
O=C(OCCCN1CCCCC1)c1ccc(O)cc1	none
COc1ccc(CNC(=O)CN(Cc2ccc(Cl)cc2)S(=O)(=O)c2ccccc2)cc1	Bead autofluor 24986
CO/N=C(/CNC(=O)c1ccc(Cl)cc1Cl)c1ccc(Cl)cc1	none
Cc1ccc(C(=O)NNC(=O)CSc2nnc(-c3ccncc3)n2-c2ccc(C)cc2)cc1	Bead autofluor 20719
CCc1nc(SCC(=O)N2CCN(c3ccccc3)CC2)c2oc3ccccc3c2n1	Bead autofluor 17485
COC(=O)c1noc(-c2ccc(C)cc2)n1	Bead autofluor 23185
O=C(Cn1nnc(-c2ccc(S(=O)(=O)N3CCCC3)cc2)n1)NCC1CCCO1 (stereo not drawn)	Bead autofluor 22963
O=C(CSc1cc(Cl)ccc1Cl)NCC1CCCO1 (stereo not drawn)	Bead autofluor 22708
O=c1[nH]c(=S)n(Cc2ccc(F)cc2)c(O)c1C=NCc1cccnc1	Bead autofluor 16199
CS(=O)(=O)N(CC(=O)NCCSc1ccccn1)c1cccc2ccccc12	none
Cc1oc(-c2cccc(Cl)c2)nc1CS(=O)(=O)CC(=O)NC1CCCC1	none
CCOc1ccc(OCc2ccc(C(=O)N3N=C(C(F)F)CC3(O)C(F)F)o2)cc1 (stereo not drawn)	Bead autofluor 17666
COc1ccc(N2CS(=O)(=O)/C(=C/N(C)C)C2=O)cc1	Bead autofluor 20727
COc1ccc(C(=O)Nc2cc(C)on2)c(OC)c1	Bead autofluor inconclusive
Cc1ccc(S(=O)(=O)N2CCN(c3nc(CN4CCCC4)nc4sc(C)c(C)c34)CC2)cc1	none
CCc1c(C)sc(NC(=O)c2cc(-c3ccco3)on2)c1C#N	Bead autofluor 23332
O=C(Cn1cccc1)N1CCc2ccccc21	Bead autofluor 17880
CNc1ccc(/C=C(\C#N)C(=O)Nc2ccccn2)cc1[N+](=O)[O-]	BoNT F protease 37.5, Anthrax LF inh2 32.6
CCCn1c(SCC(=O)N2c3ccccc3Sc3ccccc32)nc2c1c(=O)n(C)c(=O)n2C	none
CC1CCCC(NC(=O)C2CCN(S(=O)(=O)N3CCCCC3)CC2)C1C (stereo not drawn)	none
N#C/C(=C\c1cccc(O)c1)C(=O)N1CCCCC1	BoNT F protease 47
Nc1cccc(-n2cccc2)c1	none
O=C(NC1CCCCC1)n1c(=O)oc2ccc(Cl)cc21	Bead autofluor 23566
CCOC(=O)c1cc2c(c(CSc3nc4ccccc4c(=O)n3Cc3ccco3)c1)OCOC2	Bead autofluor 20266
CCc1nc2ccc(C(=O)NCCN3CCOCC3)cn2c1N(CC)CCOC	none
CCOc1ccc(-c2nnc(-c3cccs3)o2)cc1	none
O=C(Nc1ccc2c(c1)OCO2)N1CCN(C/C=C/c2ccccc2)CC1	Bead autofluor 17067
O=C1CCN(Cc2ccccc2)S(=O)(=O)c2c(F)cc(F)cc21	none
CCOc1cccc(=O)c2c(C)n(Cc3ccco3)c(C)c12	Bead autofluor 22022
COC(=O)C(CC(C)C)N1CCC(=O)c2ccccc2S1(=O)=O (stereo not drawn)	none
Cc1ccc(NC(=O)C2CCN(C(=O)NCc3ccccc3)CC2)cc1C	none
CCOC(=O)c1ccc(N=C2NC(=O)CS2)cc1	Bead autofluor 23536
COc1ccccc1N1CCN(CC(=O)Nc2ccc(Cl)c(C(F)(F)F)c2)CC1	Bead autofluor 16616
COc1ccc(OC)c(C2SCCN2S(C)(=O)=O)c1 (stereo not drawn)	Bead autofluor 22914
CN(C)CCCNc1oc(-c2ccccc2)nc1C#N	none
O=C(O)CCCCCN1C(=O)/C(=C\c2ccncc2)SC1=S	none
COc1cc(/C=C2/N=C(c3ccccc3F)OC2=O)cc(Cl)c1OS(C)(=O)=O	Bead autofluor 20200
O=C(CSc1nnc(CNC(=O)c2cccs2)o1)Nc1ccccc1F	none
Cn1c(=O)cc(OCCCC(=O)NCc2ccccn2)c2ccccc21	Bead autofluor inconclusive, Anthrax LF inh2 inconclusive
C=CCOc1ccnc(-c2ccccc2)n1	BoNT F protease inconclusive
CC1(C)C(C=C(Cl)Cl)C1C(=O)N1CCN(Cc2ccccc2)CC1 (stereo not drawn)	none
Cc1ccc2[nH]c3c(=O)n(CCCN4CCOCC4)cnc3c2c1	none
CCNC(=O)C1CCCN(C(=O)c2c(-c3ccccc3)noc2C)CC1 (stereo not drawn)	none
O=C(Nc1cccc(C(F)(F)F)c1)c1cc2c(=O)c3ccccc3oc2nc1C(F)(F)F	Bead autofluor 23568, BoNT A protease inconclusive
CC1=NN(C(=O)c2cc(C)nn2C)C(O)(C(F)(F)F)C1 (stereo not drawn)	none
COc1ccc(/C=N/OCc2nc3c4c(ncn3n2)Oc2ccc3ccccc3c2C4c2ccccc2)cc1 (stereo not drawn)	Bead autofluor 23152
COc1ccc(N2CCC(CNC(=O)Nc3ccccc3)C2)cc1 (stereo not drawn)	Bead autofluor 19305
CN(C)c1oc(-c2ccccc2)nc1C#N	Bead autofluor 22791
CC1(C)Cc2c(sc3nc(-c4cc5ccccc5o4)n(N)c(=O)c23)CO1	Bead autofluor 21859, BoNT A protease inconclusive
CC(=O)Nc1c(N)c2ccccc2oc1=O	none
O=C(Nc1cc(Cl)cc(Cl)c1)C1CCC(=O)N1Cc1ccccc1Cl (stereo not drawn)	Bead autofluor 21909
C=CCn1c(SCC(=O)N(CC)CC)nc(O)cc1=O	Bead autofluor 23021, BoNT A protease inconclusive
C[C@H](CO)N1C[C@H](C)[C@H](CN(C)C(=O)Nc2ccccc2F)OCc2cnnn2CCCC1=O	none
O=C(c1cc(-c2ccccc2)nc2ccccc12)N1N=C(C(F)F)CC1(O)C(F)F (stereo not drawn)	Bead autofluor 26128
O=C(O)CCC(=O)CCC(=O)c1ccccc1	Bead autofluor 23543, BoNT A protease inconclusive
CCCN=C(N)/C(C(=O)OCC)=C(\O)c1ccc(OC)cc1	Bead autofluor 21368
CCC12CSc3nc(Cl)ccc3N1C(=O)C(=O)N2C (stereo not drawn)	BoNT F protease 39.8, Anthrax LF inh2 inconclusive
S=c1[nH]nc(C2CCCCC2)n1/N=C/c1ccccc1Cl	BoNT F protease inconclusive
